± gives the standard deviation of the averaged measurements.
Each molecule was assayed on Listeria monocytogenes 10403S (assay: growth inhibition relative to ceftriaxone-alone control; higher = stronger potentiation of ceftriaxone growth inhibition). Conditions: 10 µM; ceftriaxone 1 ug/ml; 12 h.
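Also: End-point A600 read in BHI broth at 37 °C with 2% DMSO, inhibition computed as (1 − OD with compound plus ceftriaxone ÷ OD with ceftriaxone only) × 100.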

Row | SMILES | growth inhibition [%]
1 | CC(C)(C)c1cc(NC(=O)Nc2ccc(-c3cn4c(n3)sc3cc(OCCN5CCOCC5)ccc34)cc2)no1 [Quizartinib (AC220)] | 35.5 ± 10
2 | Cc1cn(-c2cc(NC(=O)c3ccc(C)c(Nc4nccc(-c5cccnc5)n4)c3)cc(C(F)(F)F)c2)cn1 [Nilotinib (AMN-107)] | 46.8 ± 3.8
3 | COc1cc(Nc2ncc(-c3ccccc3)o2)cc(OC)c1OC | 1.14 ± 0.11
4 | NS(=O)(=O)c1ccc(N/N=C2\C(=O)Nc3ccc(Cl)cc32)cc1 | -12.5 ± 11
5 | COc1cc2c(cc1Nc1nc(N3CCc4ccccc43)c3cc[nH]c3n1)N(C(=O)CN(C)C)CC2 | 7.28 ± 0.39
6 | NC(=O)c1cccc(Nc2nccc(Nc3cccc4[nH]ncc34)n2)c1 | 0.727 ± 1.3
7 | C[S+]([O-])c1ccc(-c2nc(-c3ccc(F)cc3)c(-c3ccncc3)[nH]2)cc1 (stereo not drawn) | 28.4 ± 26
8 | CC(=O)NCC(=O)N1[C@@H]2CC[C@H]1c1ccc(Nc3ncc(C(F)(F)F)c(NC4CCC4)n3)cc12 | 52 ± 46
9 | COc1cc2ncn(-c3cc(OCc4cccs4)c(C(N)=O)s3)c2cc1OC | -10.4 ± 16
10 | CS(=O)(=O)Nc1ccc(N/C=C2\C(=O)Nc3ccccc32)cc1 | -14.6 ± 19
11 | CC(C)(C)c1nc(-c2cccc(NS(=O)(=O)c3c(F)cccc3F)c2F)c(-c2ccnc(N)n2)s1 | 56.2 ± 26
12 | NS(=O)(=O)c1ccc(Nc2ncc(-c3ccccc3)o2)cc1 | 6.88 ± 6.9
13 | CCc1nccc2c1nc(-c1nonc1N)n2CC | -8.48 ± 4.8
14 | CN1CCN(c2nc(C3=C(c4c[nH]c5ccccc45)C(=O)NC3=O)c3ccccc3n2)CC1 [Sotrastaurin (AEB071)] | 44.8 ± 28
15 | COc1ccc(-c2ccncc2)cc1C(N)=O | -4.48 ± 7.1
16 | COc1ccc(-c2cc3c(N)ncnc3o2)cc1 | -3.61 ± 1.9
17 | CS(=O)(=O)CCNCc1cc(-c2cc3c(Nc4ccc(OCc5cccc(F)c5)c(Cl)c4)ncnc3s2)cs1 | -10.8 ± 13
18 | CNC(=O)c1ccc(C)c(-n2c(C)cc(OCc3ccc(F)cc3F)c(Br)c2=O)c1 | 35.2 ± 11
19 | CCc1cc2c(cc1N1CCC(N3CCOCC3)CC1)C(C)(C)c1[nH]c3cc(C#N)ccc3c1C2=O | -2.85 ± 9.2

Row | SMILES | growth inhibition [%]
20 | COC(=O)Nc1ccc(-c2nc(N3CCOCC3)c3cnn(C4CCN(C(=O)OC)CC4)c3n2)cc1 | -59.1 ± 10
21 | Clc1ccc(Nc2nnc(Cc3ccncc3)c3ccccc23)cc1 [Vatalinib 2HCl (PTK787)] | 24.8 ± 20
22 | CCN(CC)S(=O)(=O)c1ccc(OC)c(Nc2ncc(-c3ccccc3)o2)c1 | -5.97 ± 2.9
23 | Cc1cc2c(F)c(Oc3ncnn4cc(OC[C@@H](C)OC(=O)[C@H](C)N)c(C)c34)ccc2[nH]1 | 100.2 ± 0.95
24 | NCc1ccc(-n2c(-c3nonc3N)nc3cnccc32)cc1 | -4.5 ± 3.6
25 | CC(=O)Nc1cccc(C#Cc2cncnc2Nc2ccc(OCc3cccc(F)c3)c(Cl)c2)n1 | -0.967 ± 4.2
26 | Cc1nc(N)sc1-c1ccnc(Nc2ccc(N3CCOCC3)cc2)n1 | -5.25 ± 7.3
27 | COc1cc2nccc(Oc3ccc(NC(=O)NC4CC4)c(Cl)c3)c2cc1C(N)=O [E7080 (Lenvatinib)] | 5.83 ± 14
28 | O=C(c1ccc(/C=C/c2n[nH]c3ccccc23)cc1)N1CCNCC1 | 7.15 ± 1.2
29 | COCCOc1ccc2c(c1)ncn2-c1ccc2cccc(N3CCC(N)CC3)c2n1 | 7.08 ± 14
30 | O=C(O[C@H]1CN[C@H](C#Cc2cc3ncnc(Nc4ccc5c(cnn5Cc5ccccc5)c4)c3s2)C1)N1CCOCC1 | -5.28 ± 15
31 | N#Cc1c(NC(=O)c2ccccc2F)sc2c1CCCC2 | -3.06 ± 2.3
32 | FC(F)(F)c1ccc(-c2nn3ncccc3c2-c2ccnc(Nc3ccc4c(c3)OCCO4)n2)cc1 | -7.04 ± 3.3
33 | NS(=O)(=O)c1ccc(N/N=C2\C(=O)Nc3cccc(CCc4ccncc4)c32)cc1 | -4.56 ± 8.2
34 | N#Cc1c(NC(=O)CN2CCOCC2)sc2c1CCCC2 | 9.96 ± 12
35 | CCn1c(-c2nonc2N)nc2cncc(C(=O)NCCNC)c21 | -6.44 ± 0.39
36 | CCC(=O)Nc1ccc(C)c(-c2ccc(C(=O)NCC3CC3)cc2)c1 | -2.46 ± 1.9
37 | COC(=O)c1ccc2c(c1)C(=Cc1cc(Br)c(O)c(Br)c1)C(=O)N2 | 12.4 ± 1.5
38 | O=c1sn(-c2cccc3ccccc23)c(=O)n1Cc1ccccc1 [Tideglusib] | 89.5 ± 12

Source: the supplement of paper PMC5641865, “A screen for kinase inhibitors identifies antimicrobial imidazopyridine aminofurazans as specific inhibitors of the Listeria monocytogenes PASTA kinase PrkA” (The Journal of Biological Chemistry, 2017)
